In PubChem BioAssay (NCATS):
Several values for one entry are separate records, joined by “and”; a condition that tells them apart may be missing. Identical values can stand only once. Results filed as inconclusive are left out. A call without a number means that no potency is given here. Activity calls are given as the source filed them. Unless noted, calls come from the whole dose curve; as a rule, active = well fitted curve in the direction sought with a large enough effect; inconclusive = small, poorly fitted or top-dose-only effect, or another doubt; inactive = no such curve, though single readings can be large; an effect the other way counts as inactive or inconclusive.

Legend:
[1] = Cell Viability - Hek293 (AID 427;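 active = compounds whose dose-response curve shows a full or clear partial loss of cell viability, called from curve shape rather than a numeric limit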;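 note: potency is the fitted concentration of half-maximal effect; cells exposed to compound for 40 hours at 37 °C before reading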); conditions: qHTS
Outline: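 HEK293 cells in complete medium were exposed to compound for 40 hr at 37 °C, then cellular ATP was read by CellTiter-Glo luminescence. Data were normalized to DMSO (basal) and 100 uM tamoxifen (100% inhibition), and AC50 came from Hill fits.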

[2] = Cell Viability - SK-N-SH (AID 435; calls by dose curve; note: potency is the fitted concentration of half-maximal effect); conditions: SK-N-SH neuroblastoma cell viability qHTS
Outline: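 qHTS cytotoxicity: CellTiter-Glo ATP luminescence after 40 h compound exposure of human neuroblastoma SK-N-SH cells at 37 °C. AC50 derived by Hill-equation fitting, with DMSO as basal and 100 uM tamoxifen as full inhibition.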

[3] = Cell Viability - N2a (AID 540); conditions: N2a mouse neuroblastoma cell viability; activity change, negative = cytotoxicity: at 92.2 µM (top of the series); note: nearly all actives have a fitted effect of over 45% in size; note: potency is the fitted concentration of half-maximal effect
Outline: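 CellTiter-Glo ATP luminescence, read 20 min after reagent at room temperature, reported viability following 40 h compound treatment at 37 °C. N2a mouse neuroblastoma cells seeded 1500/well; Hill equation gave AC50.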

[4] = Cellular Toxicity (caspase-3) HepG2 (AID 654); conditions: HepG2 caspase-3 activation, luminescence, 0% = DMSO only, 100% = tamoxifen; series mostly up to 92.2 µM;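 note: cells exposed to compound for 16 hours before reading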
Outline: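 Caspase 3/7 activation is measured as a luminescence increase (aminoluciferin substrate) after 16 h compound exposure of human hepatocarcinoma HepG2 cells. AC50 values are Hill fits, scaled between DMSO baseline and 100 uM tamoxifen stimulation.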

[5] = Cellular Toxicity (caspase-3) Hek293 (AID 664); conditions: HEK293 caspase-3 activation, DMSO = 0%, 100 µM tamoxifen = 100%; at 92.2 µM (top of the series);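 note: cells exposed to compound for 16 h at 37 °C before readout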
Outline: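 Concentration-response qHTS: caspase 3/7 activation measured by luminescent aminoluciferin substrate cleavage after 16 h compound exposure of Hek 293 cells. AC50 from Hill equation, with DMSO as basal and 100 uM tamoxifen as 100%.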

[6] = MultiTox-Fluor Cytotoxicity Assay - LYMP1-001 - Dead Cells (AID 946); conditions: LYMP1-001 lymphoblastoid cells, dead-cell protease fluorescence; series mostly up to 92.2 µM
Outline: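 LYMP1-001 lymphoblastoid cells (2500/well) treated 16 h at 37 C. Dead-cell protease cleavage of bis-AAF-R110 read at Ex/Em 485/520. Normalized to DMSO and 15 uM tetraoctylammonium bromide; AC50 from Hill fits.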

[7] = Cell Viability - LYMP1-002 - Assay at 16 hr (AID 948); conditions: LYMP1-002 lymphoblastoid cell viability; series mostly up to 92.2 µM
Outline: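 ATP luminescence (CellTiter-Glo) was measured after 16 hr compound exposure at 37 C of 2500 lymphoblastoid LYMP1-002 cells per well. Concentration-response curves were fitted with the Hill equation to give AC50.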

[8] = Cell Viability - LYMP2-003 (AID 965); conditions: LYMP2-003 lymphoblastoid cell viability; series mostly up to 92.2 µM;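 note: cells exposed to compounds for 24 h before reading; nearly all actives have a fitted effect of over 50% in size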; note: potency is the fitted concentration of half-maximal effect
Outline: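 CellTiter-Glo luminescence quantified ATP loss after 24 h compound treatment of LYMP2-003 lymphoblastoid cells at 37 C. Titration series were fitted with the standard Hill equation to give AC50.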

[9] = Cell Viability - LYMP2-024 (AID 988); conditions: LYMP2-024 lymphoblastoid cell viability; series mostly up to 92.2 µM; note: nearly all actives have a fitted effect of over 60% in size; note: potency is the fitted concentration of half-maximal effect
Outline: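 Cytotoxicity was taken as a decrease in ATP (CellTiter-Glo luminescence) after 24 hr compound exposure at 37 C of LYMP2-024 lymphoblastoid cells, 2500 cells/well. Concentration-response data were fitted to the Hill equation to give AC50.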

[10] = Cell Viability - LYMP2-026 (AID 989); conditions: LYMP2-026 lymphoblastoid cell viability, qHTS; series mostly up to 92.2 µM; note: nearly all actives have a fitted effect of over 50% in size
Outline: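 Cytotoxicity read as ATP-dependent luminescence (CellTiter-Glo, 30 min room temperature) after 24 h compound treatment at 37 C. LYMP2-026 lymphoblastoid line seeded at 2500 cells/well; AC50 derived by standard Hill equation.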

[11] = Cell Viability - LYMP1-002 - Assay at 24 hr (AID 993); conditions: LYMP1-002 lymphoblastoid cells viability; series mostly up to 92.2 µM; note: potency is the fitted concentration of half-maximal effect
Outline: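 qHTS cytotoxicity at 24 h: CellTiter-Glo ATP luminescence in lymphoblastoid line LYMP1-002 incubated with compound at 37 °C. Concentration-response modeled with the Hill equation for AC50; tetraoctylammonium bromide served as positive control.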

[12] = qHTS assay for small molecule agonists of retinoid X receptor alpha signaling (AID 588544); conditions: HEK293T RXRa-UAS-bla, beta-lactamase reporter, 18 h; 530 nm emission
[13] = target: Thyroid hormone receptor beta (Homo sapiens) (UniProt P10828); assay: qHTS assay for small molecule agonists of thyroid hormone receptor beta signaling (AID 588545; calls by dose curve); conditions: TR-UAS-bla GripTite HEK 293, beta-lactamase ratio, agonist mode, 18 h; series mostly up to 76.7 µM
Outline: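 HEK 293 TR-UAS-bla; agonist mode; 18 hrs, 37 C; CCF4, ex 405/em 460 and 530 nm; norm. T3 10 nM = 100%, DMSO = 0%; Hill fit → EC50, efficacy.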

[14] = target: Retinoic acid receptor RXR-alpha (Homo sapiens) (UniProt P19793); assay: qHTS assay for small molecule antagonists of retinoid X receptor alpha signaling (AID 588546; active = well fitted inhibition curve with a large enough effect in the signal ratio, with a control signal flat, not every such curve was filed as active; the % refers to the signal ratio;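 note: cells stimulated with 9-cis-retinoic acid as agonist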); conditions: HEK293T RXRa-UAS-bla, beta-lactamase ratio, antagonist mode
Outline: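 Beta-lactamase reporter inhibition, read as CCF4 fluorescence ratio (ex 405, em 460/530 nm) after 2 h at RT. HEK293T UAS-bla cells, 2500/well, were stimulated with 9-cis-RA at 500 or 100 nM final alongside test compound for 18 h at 37 C.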

[15] = target: Nuclear receptor ROR-gamma (Homo sapiens) (UniProt P51449); assay: qHTS assay for small molecule antagonists of the retinoid-related orphan receptor gamma (ROR-gamma) signaling pathway (AID 651802); conditions: ROR-gamma antagonist cell reporter assay; series mostly up to 92.2 µM; note: nearly all actives have a fitted effect of over 60% in size; note: potency is the fitted concentration of half-maximal effect
Outline: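 Luminescence (One-Glo, 30 min RT) measured 16 h after compound addition and doxycycline induction at 37C. Reporter: RORE-luciferase under TET-inducible ROR-gamma in CHO cells.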

[16] = qHTS assay for small molecule agonists of the antioxidant response element (ARE) signaling pathway measured by Nrf2-dependant transcriptional activity (AID 720636; active = well fitted curve in the direction sought with a large enough effect in the repeat runs; an effect the other way counts as inactive or inconclusive;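 note: HepG2 cells with an ARE-driven luciferase reporter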); conditions: ARE-luc HepG2, Nrf2 luciferase reporter, 16 h; series mostly up to 92.4 µM
Outline: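 ONE-Glo luminescence, read 30 min after reagent addition at room temperature, reflected ARE reporter activity in HepG2 cells that had been incubated with compound for 16 hr at 37 C in 1% dialyzed FBS.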

[17] = qHTS assay for cell viability of the p53RE-bla HCT-116 cell line (AID 743292); conditions: p53RE-bla HCT-116 viability, ATP luminescence, 16 h; series mostly up to 95 µM; note: nearly all actives have a fitted effect of over 55% in size
Outline: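 After plating at 4,000 cells per well and a 5 h rest at 37 C, HCT-116 cells carrying p53RE-bla received test chemicals in DMSO. Sixteen hours later at 37 C, CellTiter-Glo was added and luminescence recorded following 30 min at room temperature.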

[18] = Cellular Toxicity (caspase-3) Mesangial (AID 660); conditions: mesangial cells, normalized: DMSO 0%, 100 µM tamoxifen 100%; series mostly up to 91.7 µM;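 note: combined caspase 3 and 7 activity read by Caspase-Glo luminescence; cells exposed to compound for 16 h before the caspase read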
Outline: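 Caspase 3/7 activation measured by Caspase-Glo 3/7 luminescence (20 min, room temperature) following 16 h exposure of mesangial cells (1000/well); AC50 from Hill-equation fit, normalized to DMSO and 100 uM tamoxifen.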

[19] = MultiTox-Fluor Cytotoxicity Assay - LYMP1-002 - Dead Cells (AID 960); conditions: LYMP1-002 lymphoblastoid cells, dead-cell protease fluorescence; series mostly up to 46.1 µM; note: nearly all actives have a fitted effect of over 60% in size; note: potency is the fitted concentration of half-maximal effect
Outline: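 Dead-cell fluorescence (Ex/Em 485/520) after 16 h compound exposure at 37 C of LYMP1-002 lymphoblastoid cells in complete medium; AC50 by Hill equation, with data scaled between DMSO and 15 uM tetraoctylammonium bromide.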

[20] = target: Tumor necrosis factor (Homo sapiens) (UniProt P01375); assay: qHTS assay to identify small molecules that stimulate Tumor Necrosis Factor-alpha (TNF-alpha) secretion (AID 651757; active = well fitted curve in the direction sought with a large enough effect in the signal ratio; the % refers to the signal ratio); conditions: Human cells, HTRF 665/615 ratio; series mostly up to 92.2 µM
Outline: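 Secreted TNF-alpha quantified by TR-FRET sandwich of two labeled anti-TNF-alpha antibodies, incubated 3 hr at room temperature. Preceded by 17 hr, 37 C compound treatment of THP-1 cells at 3000 cells/well.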

Sequence of Nuclear receptor ROR-gamma (Homo sapiens) (P51449 whole entry, looked up): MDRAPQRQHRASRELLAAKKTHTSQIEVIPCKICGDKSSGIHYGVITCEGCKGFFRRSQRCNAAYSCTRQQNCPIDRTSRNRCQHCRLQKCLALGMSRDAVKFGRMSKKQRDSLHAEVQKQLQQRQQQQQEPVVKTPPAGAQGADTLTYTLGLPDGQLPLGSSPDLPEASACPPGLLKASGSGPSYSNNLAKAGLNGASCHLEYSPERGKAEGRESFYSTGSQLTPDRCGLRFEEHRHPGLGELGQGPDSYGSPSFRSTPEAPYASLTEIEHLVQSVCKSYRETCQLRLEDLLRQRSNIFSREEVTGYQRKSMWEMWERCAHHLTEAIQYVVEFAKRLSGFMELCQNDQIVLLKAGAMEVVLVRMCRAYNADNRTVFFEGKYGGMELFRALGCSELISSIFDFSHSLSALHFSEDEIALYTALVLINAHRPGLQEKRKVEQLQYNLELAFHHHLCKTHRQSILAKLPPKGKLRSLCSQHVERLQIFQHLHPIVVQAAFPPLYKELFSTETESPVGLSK
Sequence of Thyroid hormone receptor beta (Homo sapiens) (P10828 whole entry, looked up): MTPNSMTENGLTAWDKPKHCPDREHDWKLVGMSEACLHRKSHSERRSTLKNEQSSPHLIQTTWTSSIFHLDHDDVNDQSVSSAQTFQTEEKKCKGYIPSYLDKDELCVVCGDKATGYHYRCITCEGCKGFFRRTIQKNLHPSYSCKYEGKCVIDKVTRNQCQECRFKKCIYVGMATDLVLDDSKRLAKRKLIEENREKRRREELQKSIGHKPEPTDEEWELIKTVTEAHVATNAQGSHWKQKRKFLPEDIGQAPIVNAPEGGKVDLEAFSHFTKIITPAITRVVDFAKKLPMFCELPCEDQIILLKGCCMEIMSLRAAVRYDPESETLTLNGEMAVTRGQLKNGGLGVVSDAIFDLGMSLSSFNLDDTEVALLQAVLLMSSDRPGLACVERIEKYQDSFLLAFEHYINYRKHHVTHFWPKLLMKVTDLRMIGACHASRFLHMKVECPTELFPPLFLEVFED
Sequence of Tumor necrosis factor (Homo sapiens) (P01375 whole entry, looked up): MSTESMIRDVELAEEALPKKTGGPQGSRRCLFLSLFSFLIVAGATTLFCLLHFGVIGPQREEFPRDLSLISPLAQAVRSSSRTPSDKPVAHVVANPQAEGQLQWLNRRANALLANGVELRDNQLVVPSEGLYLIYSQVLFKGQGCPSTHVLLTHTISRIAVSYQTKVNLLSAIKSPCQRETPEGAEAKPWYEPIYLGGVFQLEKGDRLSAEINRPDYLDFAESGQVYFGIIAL
Sequence of Retinoic acid receptor RXR-alpha (Homo sapiens) (P19793 whole entry, looked up): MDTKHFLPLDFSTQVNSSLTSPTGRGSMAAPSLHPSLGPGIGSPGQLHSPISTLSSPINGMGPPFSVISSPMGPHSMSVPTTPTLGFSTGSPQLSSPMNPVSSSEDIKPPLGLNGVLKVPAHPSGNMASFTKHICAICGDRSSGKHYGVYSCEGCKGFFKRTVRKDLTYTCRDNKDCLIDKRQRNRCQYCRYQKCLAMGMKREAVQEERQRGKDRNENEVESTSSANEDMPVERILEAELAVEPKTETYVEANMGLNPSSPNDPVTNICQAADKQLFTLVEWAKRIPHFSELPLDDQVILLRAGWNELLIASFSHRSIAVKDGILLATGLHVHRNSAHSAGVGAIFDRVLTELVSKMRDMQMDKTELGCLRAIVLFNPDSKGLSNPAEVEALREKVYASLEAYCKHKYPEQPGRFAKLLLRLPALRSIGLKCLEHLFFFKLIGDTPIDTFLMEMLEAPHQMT

Row | SMILES | Potency [1] | Potency [2] | Potency [3] | outcome [4] | caspase-3 activation [5] | outcome [6] | outcome [7] | Potency [8] | Potency [9] | Potency [10] | Potency [11] | max response [12] | Potency [13] | max response [14] | Potency [15] | Potency [16] | Potency [17] | outcome [18] | Potency [19] | outcome [20]
1 | Cc1cc(-c2cc(C)c(N)c(C)c2)cc(C)c1N | > 92 µM (inactive) | > 92 µM (inactive) | inactive | inactive | -0.121% (inactive) | inactive | inactive | inactive | inactive | inactive | inactive | -7.36% | inactive | -4.04% (inactive) | inactive | inactive | inactive |  |  | 
2 | Oc1c(Cl)c(Cl)cc(Cl)c1Cl |  |  |  | inactive | -2.19% (inactive) | inactive |  | inactive | inactive | inactive | inactive | 19.2% |  | -10.3% (inactive) | 21.1 µM (active) | inactive | inactive | inactive | inactive | inactive
3 | CCN(N=O)C(N)=O | > 92 µM (inactive) | > 92 µM (inactive) | inactive | inactive | 0.506% (inactive) | inactive | inactive | inactive | inactive | inactive | inactive | -12% | inactive | -5.46% (inactive) | inactive | inactive | inactive | inactive | inactive | inactive
4 | N#CCCCCC#N | > 92 µM (inactive) | > 92 µM (inactive) | inactive | inactive | 0.323% (inactive) | inactive | inactive | inactive | inactive |  | inactive | 10.4% | inactive | 12.5% (inactive) | inactive | inactive | inactive | inactive | inactive | inactive
5 | c1ccc(Nc2ccc(Nc3ccccc3)cc2)cc1 | > 92 µM (inactive) | > 92 µM (inactive) | 15.8 µM (active) | inactive | -2.23% (inactive) | inactive | inactive | inactive |  | inactive | inactive | 0.613% | inactive | -13.3% (inactive) | inactive |  | inactive | inactive |  | 
6 | CN1CSC(=S)N(C)C1 |  |  | inactive | inactive |  | inactive |  | 31.6 µM (active) | 12.6 µM (active) |  | 39.8 µM (active) |  | inactive | -34.7% (inactive) | inactive | inactive |  |  | inactive | inactive
7 | CN(C)C(=O)Nc1ccc(Cl)cc1 | > 92 µM (inactive) | > 92 µM (inactive) | inactive | inactive | 2.1% (inactive) | inactive | inactive | inactive | inactive | inactive | inactive | -9.88% and -12.4% | inactive | -0.754% (inactive) and 1.84% (inactive) | inactive | inactive | inactive | inactive | inactive | inactive
8 | C=CC#N | > 92 µM (inactive) | > 92 µM (inactive) | inactive |  | -0.49% (inactive) | inactive | inactive | inactive | inactive | inactive | inactive | 6.79% | inactive | 19% (inactive) | inactive | inactive | inactive | inactive | inactive | inactive
9 | CC(C)C#N | > 92 µM (inactive) | > 92 µM (inactive) | inactive |  |  | inactive | inactive | inactive | inactive | inactive | inactive | -7.08% | inactive | 2.91% (inactive) | inactive | inactive | inactive | inactive | inactive | inactive
10 | N#CC(Br)Br | > 92 µM (inactive) | > 92 µM (inactive) | inactive | inactive | 5.88% (inactive) | inactive | inactive | inactive |  | inactive | inactive | 0.349% | inactive | 18.7% (inactive) | inactive | inactive | inactive | inactive | inactive | inactive
11 | Cc1ccc(OP(=O)(Oc2ccc(C)cc2)Oc2ccc(C)cc2)cc1 | > 92 µM (inactive) | > 92 µM (inactive) |  | inactive | 2.34% (inactive) | inactive | inactive | inactive | inactive |  | inactive | -17.7% | inactive | -1.31% (inactive) and -25.6% (inactive) |  | inactive | inactive | inactive | 25.1 µM (active) | inactive
12 | O=c1ccc(=O)[nH][nH]1 | > 92 µM (inactive) | > 92 µM (inactive) | inactive | inactive | -1% (inactive) | inactive | inactive | inactive | inactive | inactive | inactive | -8.67% and -14.6% | inactive | -4.77% (inactive) and 2.87% (inactive) | inactive | inactive | inactive | inactive | inactive | inactive
13 | C/C=C/CC#N | > 92 µM (inactive) | > 92 µM (inactive) | inactive | inactive | 1.26% (inactive) | inactive | inactive | inactive | inactive | inactive | inactive | -10.7% | inactive | 13.1% (inactive) | inactive | inactive | inactive | inactive | inactive | inactive
14 | O=Cc1ccc2c(c1)OCO2 | > 92 µM (inactive) | > 92 µM (inactive) | inactive | inactive | 0.153% (inactive) | inactive | inactive | inactive | inactive | inactive | inactive | 19.3% | inactive | -12.4% (inactive) | inactive | inactive | inactive | inactive | inactive | inactive
